Key:
Assay in all cases: PBM binding z-score (relative to random genomic background probes); higher = stronger binding; sequences stand for … in GC…GCGATTGACAGCGTAGAATGAAGG
[1] = tested on: FXR:RXRa (NR concentration 270 nM, RXRa partner concentration 90 nM)
Summary of the method: (§1)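 Random background probes are the reference for binding z-scores. These scores derive from regression-normalized fluorescence on custom Agilent 4×180K protein-binding microarrays incubated 1 h with ligand-free nuclear receptor dimers. Binding was detected with antibodies against each partner (one per run).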

[2] = tested on: LXRa:RXRa (NR concentration 270 nM, RXRa partner concentration 90 nM)
Summary of the method: as §1

[3] = tested on: LXRa homodimer (NR concentration 270 nM)
Summary of the method: as §1

[4] = tested on: LXRb:RXRa (NR concentration 270 nM, RXRa partner concentration 90 nM)
Summary of the method: as §1

[5] = tested on: LXRb homodimer (NR concentration 270 nM)
Summary of the method: as §1

[6] = tested on: PPARa:RXRa (NR concentration 270 nM, RXRa partner concentration 90 nM)
Summary of the method: as §1

[7] = tested on: PPARg:RXRa (NR concentration 180 nM, RXRa partner concentration 90 nM)
Summary of the method: as §1

[8] = tested on: PPARg:RXRa 270nM:90nM, anti-RXR (NR concentration 270 nM, RXRa partner concentration 90 nM)
Summary of the method: as §1

[9] = tested on: PPARg:RXRa 30nM:10nM, anti-RXR (NR concentration 30 nM, RXRa partner concentration 10 nM)
Summary of the method: as §1

[10] = tested on: PPARg:RXRa 90nM:30nM, anti-RXR (NR concentration 90 nM, RXRa partner concentration 30 nM)
Summary of the method: as §1

[11] = tested on: PPARg:RXRa DBDmut IVT, anti-RXR (DBD mutation: RXRa K156A/R161A, NR concentration 270 nM, RXRa partner concentration 90 nM)
Summary of the method: as §1

[12] = tested on: PPARg:RXRa IVT, anti-PPARg (NR concentration 270 nM, RXRa partner concentration 90 nM)
Summary of the method: as §1

[13] = tested on: PPARg DBDmut:RXRa IVT, anti-PPARg (DBD mutation: PPARg1 K132A/R137A, NR concentration 270 nM, RXRa partner concentration 90 nM)
Summary of the method: as §1

[14] = tested on: PPARg DBDmut IVT, anti-PPARg (DBD mutation: PPARg1 K132A/R137A, NR concentration 270 nM)
Summary of the method: as §1

[15] = tested on: PPARg homodimer (NR concentration 180 nM)
Summary of the method: as §1

[16] = tested on: PXR:RXRa (NR concentration 270 nM, RXRa partner concentration 90 nM)
Summary of the method: as §1

[17] = tested on: PXR homodimer (NR concentration 270 nM)
Summary of the method: as §1

[18] = tested on: RARa:RXR (NR concentration 270 nM, RXRa partner concentration 90 nM)
Summary of the method: as §1

[19] = tested on: RARa homodimer (NR concentration 270 nM)
Summary of the method: as §1

[20] = tested on: RARb:RXRa (NR concentration 270 nM, RXRa partner concentration 90 nM)
Summary of the method: as §1

| Sequence | PBM binding z-score [1] | PBM binding z-score [2] | PBM binding z-score [3] | PBM binding z-score [4] | PBM binding z-score [5] | PBM binding z-score [6] | PBM binding z-score [7] | PBM binding z-score [8] | PBM binding z-score [9] | PBM binding z-score [10] | PBM binding z-score [11] | PBM binding z-score [12] | PBM binding z-score [13] | PBM binding z-score [14] | PBM binding z-score [15] | PBM binding z-score [16] | PBM binding z-score [17] | PBM binding z-score [18] | PBM binding z-score [19] | PBM binding z-score [20] |
| --- | --- | --- | --- | --- | --- | --- | --- | --- | --- | --- | --- | --- | --- | --- | --- | --- | --- | --- | --- | --- |
| CTCGAAAGGTCGGTTAAGGTGAGTATACGGATAA | 3.06 | 2.1 | 0.202 | 1.84 | 0.111 | 3.04 | 0.591 | 1.48 | 0.313 | 0.943 | 0.549 | 1.14 | 0.246 | 0.287 | 1.69 | 2.61 | 0.341 | 1.97 | 0.996 | 3.22 |
| TAGCCTAGGTCATGCGGGCCAGGATAGTGTCGGC | 3.94 | 2.96 | 0.218 | 1.4 | -0.35 | 3.42 | 2.26 | 2.41 | 0.605 | 1.56 | 1.52 | 3 | -0.00181 | -0.781 | 0.191 | 1.29 | -0.269 | 1.89 | -0.855 | 3.74 |
| CCTCCTAGGTCAATGGTCAGCTAAAGCAGCTCGC | 3.28 | 2.46 | 0.212 | 2.07 | 0.406 | 3.53 | 3.92 | 5.19 | 2.32 | 4.99 | 3.61 | 3.53 | -0.066 | 0.119 | 2.06 | 1.28 | -0.0378 | 1.98 | 0.584 | 3.77 |
| TGAATGAGGTTAAACATCAGGGAACGTGGCGTCG | 3.51 | 2.57 | -0.0319 | 1.69 | -0.0141 | 3.88 | 2.33 | 2.74 | 1.06 | 1.93 | 2.85 | 2.57 | 1.51 | 0.325 | 0.272 | 1.7 | -0.296 | 2.29 | 0.112 | 2.13 |
| CCTTAAGGGTCACTGACAGGTTATAGCATTTGGA | 7.39 | 5.66 | 0.887 | 5.01 | 0.447 | 6.24 | 6.29 | 6.19 | 2.45 | 4.77 | 3.94 | 4.19 | 0.865 | 0.0136 | 3.85 | 4.69 | 0.0863 | 5.85 | 1.33 | 5.18 |
| GCTTGTAGATAAAGGTTAAGAAAGACTAAGCTAA | 0.528 | 2.06 | 0.00551 | 1.54 | -0.409 | 2.29 | 1.41 | 2.24 | 0.494 | 1.88 | -0.151 | 0.466 | 0.79 | -0.0657 | 0.422 | 0.774 | -0.193 | 1.62 | 0.598 | 1.66 |
| CGACCTAGGTCATCCAGGACAGTGAATACATTGA | 5.2 | 3.44 | 0.586 | 2.78 | 0.0681 | 4.33 | 3.93 | 3.43 | 1.07 | 2.59 | 3.28 | 3.89 | -0.0715 | 0.195 | 2.02 | 2.45 | 0.923 | 3.21 | 0.643 | 4 |
